In PubChem BioAssay AID463173 (ICCB-Longwood Screening Facility, Harvard Medical School, 2010):
Among all 52,000 compounds or so, about 4,300 (8.3%) were called active. The entries come from a sample that favours actives as a whole. Unmarked numbers belong to inactive results. Rule as the data show it: active = survival mostly below about 52% (no sharp cut-off); inactive = mostly above about 56%.

What follows are compounds tested on DeltatarO mutant (assay: S. aureus survival, RN4220 and DeltatarO strains – OD600, teichoic acid synthesis inhibitors, primary screen (AID 463173)). Conditions: S. aureus RN4220 wild type/DeltatarO growth, OD600, 18 h, active compounds read low, screened at 18.75 µg/mL (by protocol).
O=C1NC2(CCCCC2)C(=O)N1c1ccc(Cl)cc1 was tested, and the survival was 109%.
CCOC(=O)c1c(S(=O)(=O)NCC(=O)N2CCN(c3cc(C)ccc3C)CC2)c(C)n(C)c1C gave a survival of 71%.
For CS(=O)(=O)c1ncc(Cl)c(C(=O)N2CCN(c3cccc(Cl)c3)CC2)n1, the survival was 17% (active).
For COc1ccc(CNC(=O)c2cc3c(s2)-c2c(C)cccc2OC3)cc1, the survival was 87%.
Cc1ccc(CSc2nc(-c3ccc(C(C)(C)C)cc3)nc3cc(=O)[nH]n23)cc1 gave a survival of 89%.
Cc1cccc(C)c1NC(=O)C1CCN(S(=O)(=O)c2cccc3nsnc23)CC1 showed a survival of 89%.
CCCCOc1ccc(C(=O)NCCc2csc(-c3ccc(OC)cc3)n2)cc1 showed a survival of 108%.
With Cc1cc(OCC(=O)Nc2cc(-c3nc4ncccc4o3)ccc2C)ccc1Cl the survival was 50%.
CCC1SC(C)C/C(=N\O)C1C (configuration not stated) gave a survival of 105%.
In the case of COCCN1C(=O)c2[nH]nc(-c3ccccc3O)c2C1c1ccc(OCc2ccccc2)c(OC)c1 (configuration not stated), the survival is reported as 13% (active).
COc1ccc(C2(C(=O)O)CCCC2)cc1OC gave a survival of 107%.
Compound CN(C(=O)c1cc2c(Cl)nc3ccccc3c2s1)c1cccc(C(F)(F)F)c1 has a survival of 72%.
Compound CCn1c2c(c(=O)n3ncc(C(=O)N4CCN(c5ccc(C(C)=O)cc5)CC4)c13)CN(Cc1ccc(OC)cc1)CC2 has a survival of 126%.
With COc1ccc(CCNC(=O)CCSCc2ccccc2Cl)cc1OC the survival was 76%.
Compound COc1ccc(Cn2c(C(=O)O)c(CNC3CCC(C)CC3)c3ccc(C)cc32)cc1 (configuration not stated) has a survival of 115%.
CCCCCCSc1n[nH]c(=O)[nH]c1=O was tested, and the survival was 78%.
Compound CC(C)OCC(O)Cn1c2ccccc2c2ccccc21 (configuration not stated) has a survival of 80%.
In the case of COc1ccccc1C(=O)Nc1ccccc1C(=O)OCc1cc(=O)n2ccsc2n1, the survival is reported as -5% (active).
In the case of COc1cc(-c2cc3n(C)c(C)c(CCC(=O)O)c(=O)n3n2)cc(OC)c1OC, the survival is reported as 94%.
Cn1c(=O)oc2cc(S(=O)(=O)NC(Cc3ccccc3)C(=O)Nc3ccc(F)c(Cl)c3)ccc21 (configuration not stated) was tested, and the survival was 83%.
For O=C(COc1ccc(Br)cc1Cl)Nc1ncn[nH]1, the survival was 91%.
CCCCCCC1CC=C(C(=O)O)CC1 (configuration not stated) was tested, and the survival was 76%.
Work on CCCCN(CC)CCCNC(=O)c1cc2c(-c3ccc(OC)c(OC)c3)nn(C)c2s1 yielded a survival of 140%.
COc1ccc(-c2cc(C(F)(F)F)nc(SCC(=O)NCCc3ccc(OC)c(OC)c3)n2)cc1 was tested, and the survival was 59%.
Work on CC(=O)c1cccc(NC(=O)C2=CC(c3ccc4c(c3)OCO4)=NS(=O)(=O)N2C)c1 yielded a survival of 72%.
CCOc1ccc(CNC(=O)CSc2nnc(C)c3c(C)n(-c4ccccc4)nc23)cc1 showed a survival of 82%.
In the case of CC(C)c1ccc2c(c1)NC(c1ccc(F)cc1)=NC(c1cccs1)=N2, the survival is reported as 45% (active).
COC(=O)C(Cc1c[nH]c2ccccc12)NC(=O)COc1ccc(Cl)cc1Cl (configuration not stated) was tested, and the survival was 46%.
COc1ccc(CCNC(=O)CSc2cn(CCNC(=O)c3ccccc3F)c3ccccc23)cc1OC showed a survival of 137%.
CCOc1ccccc1CNC(=O)C1CCN(C2=NS(=O)(=O)C(c3ccc(C)c(C)c3)=C2C)CC1 was tested, and the survival was 84%.
With O=C(NC1(C(F)(F)F)NC(=O)N(CCc2ccccc2)C1=O)c1ccccc1F (configuration not stated) the survival was 76%.
With Cc1cccc(C)c1Nc1c(-c2cccs2)nc2ncccn12 the survival was 76%.
CCC(Oc1ccccc1-c1nnc(-c2ccccc2)o1)C(=O)Nc1ccc(C(C)=O)cc1 (configuration not stated) was tested, and the survival was 112%.
For Cc1nc(NC2CCN(Cc3nnnn3Cc3ccc4c(c3)OCO4)CC2)[nH]c(=O)c1C, the survival was 94%.
For COc1ccccc1NC(=O)c1oc2ccccc2c1NC(=O)Cc1ccccc1, the survival was 78%.
CCOc1cccc(-c2nc3ccccc3c(=O)o2)c1 was tested, and the survival was 35% (active).
CCc1nn(C(C)C(=O)N2CCN(c3cccc(C(F)(F)F)c3)CC2)c(=O)c2cc3occc3n12 (configuration not stated) gave a survival of 73%.
CCc1ccccc1NS(=O)(=O)c1cc(Br)cc2c1N(C(=O)C1CC1)CC2 was tested, and the survival was 52% (active).
For CC(C)(C)c1ccc(C(=O)NCC(c2cccnc2)N2CCc3ccccc3C2)cc1 (configuration not stated), the survival was 98%.
For Cc1ccc(Cn2c(=O)n(CCc3ccc(Cl)cc3)c(=O)c3ccccc32)cc1, the survival was 42% (active).
In the case of Cc1ccc(CCNC(=O)CCn2c(=O)c3cccn3c3ccc(F)cc32)cc1, the survival is reported as 39% (active).
In the case of Cc1ccc(-c2ccc(=O)n(CC(=O)Nc3ccc(F)c(Cl)c3)n2)cc1C, the survival is reported as 82%.
Work on CN(C)N=Nc1ccc(S(N)(=O)=O)cc1 yielded a survival of 92%.
CCOc1ccc(-c2cc3c(=O)n(Cc4nc(-c5cccc(OC)c5OC)oc4C)ccn3n2)cc1Cl gave a survival of 187%.
With N#CSc1ccc(NCCO)cc1C(F)(F)F the survival was 95%.
Compound CC(C)Oc1ccc(CNC(=O)c2cccc(NC(=O)N3CCSc4ncccc43)c2)cc1 has a survival of 88%.
With COC(=O)c1ccc(NC(=O)c2nn(C)c3c2CS(=O)(=O)c2ccccc2-3)cc1 the survival was 81%.
In the case of O=S(=O)(Nc1ccc(-c2nc3ccccc3o2)cc1)c1ccccc1, the survival is reported as 24% (active).
Compound Cn1c(=O)n(C)c2cc(N3CCOCC3)c(NS(=O)(=O)c3ccc(C(C)(C)C)cc3)cc21 has a survival of 81%.
Cc1cc(Cl)ccc1NC(=O)c1cccc(NC(=O)N2CCSc3ncccc32)c1 gave a survival of 74%.
Cc1ccc(-n2nc3ccc(NC(=O)c4cc5ccccc5o4)cc3n2)cc1 was tested, and the survival was 70%.
For O=C(Nc1nccs1)c1ccc(-c2ccc(Cl)cc2)o1, the survival was 35% (active).
